This passage reports Potency and outcome results from PubChem BioAssay (Tox21).

Structures are written as SMILES. Unmarked numbers belong to inactive results. Records with an inconclusive call do not appear. Active and inactive are the calls of the source. Unless noted, the call rests on the fitted dose curve; in most records, active means well fitted curve in the direction sought with a large enough effect in the repeat runs; inconclusive means weak or mixed curves; inactive means no such curve, though single readings can be large; an effect the other way counts as inactive or inconclusive.

The nature of assay [1]: qHTS assay to identify small molecule antagonists of the estrogen related receptor (ERR) signaling pathway - cell viability counter screen (AID 1224818).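 Further: series mostly up to about 46 µM; viability measured after 17.5 h of compound exposure.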 The essentials:
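Cells carrying the ERR pathway reporter were seeded and incubated for 6 hours before compound addition. After a 17.5-hour exposure at 37 C, live-cell protease activity was measured by CellTiter-Fluor fluorescence following 30 minutes of incubation.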

A short description of assay [2]: qHTS assay to identify small molecule agonists of the estrogen related receptor (ERR) signaling pathway (AID 1224820). The procedure, abridged: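 Quantitative HTS of the LOPAC library used NTP ERR reporter cells treated 18 h at 37 C. Signal is luminescence after One-Glo addition and a 30 min room-temperature incubation.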
For orientation: In qHTS, concentration-response curves come from the screen itself.

Assay [3] deals with estrogen-related receptor alpha (ERRalpha) with PGC-1alpha coactivator, human. Put plainly: qHTS assay to identify small molecule antagonists of the estrogen related receptor signaling pathway with the pleiotropic PPARgamma coactivator (PGC) (AID 1224821; calls by dose curve;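 further: series mostly up to about 46 µM; lower luminescence signal means antagonism of PGC/ERR signalling; nearly all actives have a fitted effect of over 50% in size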). The procedure, abridged:
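Quantitative HTS for antagonism: PGC/ERR cells received compounds after 6 h attachment and were incubated 18 h at 37 C, with luminescence (One-Glo) as the endpoint.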

The nature of assay [4]: qHTS assay to identify small molecule antagonists of the estrogen related receptor signaling pathway with the pleiotropic PPARgamma coactivator (PGC) cell viability counter screen (AID 1224822;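 further: series mostly up to about 46 µM; viability read after 17.5 h compound exposure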). The procedure, abridged:
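Seed PGC/ERR cells (2,000/well); incubate 6 h at 37 C/5% CO2; pin-transfer compounds in DMSO; incubate 17.5 h at 37 C; add CellTiter-Fluor; after 30 min read fluorescence.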

Assay [5] can be described thus: qHTS assay to identify small molecule agonists of the estrogen related receptor signaling pathway with the pleiotropic PPARgamma coactivator (PGC) (AID 1224823). The essentials: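 Cell-based luciferase assay in the NTP-supplied PGC/ERR line, 2,000 cells/well; 18 h compound exposure at 37 C, luminescence after One-Glo.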
The nature of assay [6]: qHTS assay for small molecules that induce genotoxicity in human embryonic kidney cells expressing luciferase-tagged ATAD5 (AID 651632). Further: nearly all actives have a fitted effect of over 15% in size. The procedure, abridged:
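Increased luciferase signal from ATAD5-tagged reporter cells indicates DNA-damage-driven ATAD5 induction. HEK293T cells are treated for 16 hr at 37C before detection with Amplite.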

The nature of assay [7]: qHTS assay for small molecules that induce genotoxicity in human embryonic kidney cells expressing luciferase-tagged ATAD5 - cell viability (AID 651634; calls by dose curve; further: nearly all actives have a fitted effect of over 25% in size). The procedure, abridged: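 Cytotoxicity counterscreen in HEK293T cells bearing an ATAD5-luciferase reporter: live-cell protease activity measured by CellTiter-Fluor fluorescence after 15.5 hr compound exposure.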
Assay [8] is described as follows: qHTS assay for small molecule disruptors of the mitochondrial membrane potential - cell viability (AID 720634; calls by dose curve;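 further: human HepG2 liver cancer cells; series mostly up to about 83 µM; nearly all actives have a fitted effect of over 20% in size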). The procedure, abridged:
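After overnight attachment at 37 C, HepG2 cells received compound or DMSO vehicle for 1 hr. Viability is then taken from ATP-driven luminescence following a 30 min room-temperature CellTiter-Glo step.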

Assay [9] can be described thus: qHTS assay to test for compound auto fluorescence at 590 nm (red) in HepG2 cells (AID 720674). The essentials:
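1 hr compound incubation on HepG2 cells, 37 C, 5% CO2; plate read ex 540 nm / em 590 nm; intensities reported as Rose Bengal sodium equivalents.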

A short description of assay [10]: qHTS assay to test for compound auto fluorescence at 535 nm (green) in HepG2 cells (AID 720675).
The nature of assay [11]: qHTS assay to test for compound auto fluorescence at 535 nm (green) in HEK293 cells (AID 720680).
Assay [12] is described as follows: qHTS assay to test for compound auto fluorescence at 460 nm (blue) in HEK293 cell free culture (AID 720681). The procedure, abridged:
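Blue fluorescence (Ex 405/Em 460 nm, triamterene-equivalent) was read immediately after pin transfer of compound or DMSO into medium (DMEM, 10% FBS) without cells.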

Assay [13] is described as follows: qHTS assay to test for compound auto fluorescence at 535 nm (green) in HEK293 cell free culture (AID 720682). The procedure, abridged: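 Steps: dispense DMEM/10% FBS into empty wells; pin in compound or DMSO; measure fluorescence at 485/535 nm. Values are fluorescein equivalents.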
Assay [14] can be described thus: qHTS assay to test for compound auto fluorescence at 590 nm (red) in HEK293 cell free culture (AID 720683). The essentials:
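Red-channel autofluorescence of compounds in culture medium (DMEM, 10% FBS), no cells, measured at 540/590 nm. Rose Bengal sodium is the reference fluorophore for equivalence.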

The nature of assay [15]: qHTS assay to test for compound auto fluorescence at 590 nm (red) in HepG2 cell free culture (AID 720684). The essentials: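 Plate contents were MEM with 10% FBS plus test compound or DMSO, no cells. Fluorescence was recorded with 540 nm excitation and 590 nm emission.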
Assay [16] can be described thus: qHTS assay to test for compound auto fluorescence at 460 nm (blue) in HepG2 cell free culture (AID 720685). The procedure, abridged: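 Compound (23 nL) or DMSO pinned into cell-free MEM with 10% FBS; blue fluorescence read at 405/460 nm excitation/emission, expressed as auto-fluorescence equivalency to triamterene.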
Assay [17] can be described thus: qHTS assay to test for compound auto fluorescence at 460 nm (blue) in HepG2 cells (AID 720687). The procedure, abridged:
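Blue-channel autofluorescence (Ex/Em 405/460 nm, triamterene-equivalent) was measured after 1 hr compound exposure at 37 C, 5% CO2. Cells were HepG2, plated overnight at 37 C in MEM plus 10% FBS.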

The target in assay [18] is Glucocorticoid receptor (Homo sapiens) (UniProt P04150). Kind of assay: qHTS assay to identify small molecule agonists of the glucocorticoid receptor (GR) signaling pathway (AID 720691; active means well fitted activation curve with a large enough effect in the signal ratio in the repeat runs, not every such curve was filed as active; the % refers to the signal ratio). The procedure, abridged:
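Agonist mode in a HeLa line carrying a GRE-controlled beta-lactamase reporter. Compounds act for 18 h at 37 C before a 2 h room-temperature FRET substrate step and fluorescence reading.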

The target is the same in assay [19]. Kind of assay: qHTS assay to identify small molecule antagonists of the glucocorticoid receptor (GR) signaling pathway (AID 720692; active means well fitted inhibition curve with a large enough effect in the signal ratio in the repeat runs, not every such curve was filed as active; the % refers to the signal ratio). The essentials: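 Cells plated, rested 4 h at 37 C/5% CO2; compounds in DMSO pin-transferred; dexamethasone added to 5 nM final; 18 h at 37 C; B/G FRET substrate added, 2 h room temperature; fluorescence measured.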
Assay [20] in a line: qHTS assay to identify small molecule antagonists of the glucocorticoid receptor (GR) signaling pathway - cell viability counter screen (AID 720693). Further: nearly all actives have a fitted effect of over 55% in size.
A short description of assay [21]: qHTS assay for identifying genotoxic compounds that show differential cytotoxicity against isogenic chicken DT40 cell lines with known DNA damage response pathways - Rev3 mutant cell line (AID 743014). Further: potency means the concentration at half of the fitted maximal effect; nearly all actives have a fitted effect of over 55% in size.
The nature of assay [22]: qHTS assay for identifying genotoxic compounds that show differential cytotoxicity against isogenic chicken DT40 cell lines with known DNA damage response pathways - Rad54/Ku70 mutant cell line (AID 743015). Further: potency means the concentration at half of the fitted maximal effect; nearly all actives have a fitted effect of over 60% in size.
For assay [23], the target named is Androgen receptor (Homo sapiens) (UniProt P10275). Put plainly: qHTS assay to identify small molecule antagonists of the androgen receptor (AR) signaling pathway (AID 743035; active means well fitted inhibition curve with a large enough effect in the signal ratio in the repeat runs, not every such curve was filed as active; the % refers to the signal ratio). The essentials: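 Antagonism is scored as loss of R1881-driven beta-lactamase reporter expression in HEK293 cells carrying the reporter under a UAS element, after 16 h co-treatment at 37C and a 2 h room-temperature FRET substrate read.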

The target is the same in assay [24]. Put plainly: qHTS assay to identify small molecule agonists of the androgen receptor (AR) signaling pathway using the MDA cell line (AID 743040; further: nearly all actives have a fitted effect of over 20% in size). The essentials: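 After a 5 h incubation at 37C and 0% CO2, MDA-kb2 reporter cells were dosed with compounds in DMSO and kept 16 h under the same conditions. Luciferase activity was then read as luminescence with ONE-Glo.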

Assay [25] is described as follows: qHTS assay to identify small molecule antagonists of the thyroid receptor (TR) signaling pathway - cell viability counter screen (AID 743064). Further: potency means the concentration at half of the fitted maximal effect; nearly all actives have a fitted effect of over 50% in size. The essentials: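 Plate GH3.TRE-Luc cells; incubate 4 h at 37 °C; add compound, then T3 to 1 nM final; incubate 23.5 h; add CellTiter-Fluor; incubate 30 min at 37 °C, 5% CO2; read fluorescence.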
Assay [26] in a line: qHTS assay to identify small molecule antagonists of the thyroid receptor (TR) signaling pathway (AID 743065). Further: potency means the concentration at half of the fitted maximal effect; nearly all actives have a fitted effect of over 55% in size. The essentials:
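Antagonism measured as loss of luciferase signal in GH3 cells stably carrying a TRE-luciferase reporter, co-treated with compound and T3 (1 nM final) for 23.5 h at 37 C. Viability was read in the same well by CellTiter-Fluor.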

The nature of assay [27]: qHTS assay to identify small molecule antagonists of the estrogen receptor alpha (ER-alpha) signaling pathway - cell viability counter screen (AID 743074; calls by dose curve;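 further: HEK293 cells carrying ER-alpha-UAS-bla reporter stimulated with 17beta-estradiol; nearly all actives have a fitted effect of over 45% in size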).
Assay [28] is described as follows: qHTS assay to identify small molecule antagonists of the estrogen receptor alpha (ER-alpha) signaling pathway using the BG1 cell line - cell viability counter screen (AID 743081).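 Further: compound given together with 17beta-estradiol as the ER stimulus; series mostly up to about 70 µM; nearly all actives have a fitted effect of over 45% in size.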
The nature of assay [29]: qHTS assay to identify aromatase inhibitors - cell viability counter screen (AID 743084).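 Further: cells stimulated with testosterone during compound exposure; nearly all actives have a fitted effect of over 55% in size.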
Assay [30] addresses Aryl hydrocarbon receptor (Homo sapiens) (UniProt P35869). Kind of assay: qHTS assay to identify small molecule that activate the aryl hydrocarbon receptor (AhR) signaling pathway (AID 743085). Further: potency means the concentration at half of the fitted maximal effect; nearly all actives have a fitted effect of over 15% in size. The procedure, abridged: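 Steps: seed HepG2-AhR-luc cells; allow 5 h at 37C; pin-transfer test compound or vehicle; incubate 24 h at 37C; add viability dye (30 min, 37C) and read fluorescence; add luciferase substrate (30 min, RT) and read luminescence.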

A short description of assay [31]: qHTS assay to identify small molecule that activate the aryl hydrocarbon receptor (AhR) signaling pathway - cell viability counter screen (AID 743086). Further: series mostly up to about 70 µM; nearly all actives have a fitted effect of over 45% in size. The procedure, abridged: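 Cytotoxicity counter screen: CellTiter-Fluor signal (30 min, 37 C) in 4000 HepG2 cells/well carrying the DRE-luciferase reporter, following 24 h compound exposure at 37 C.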
Assay [32] concerns the target Peroxisome proliferator-activated receptor gamma (Homo sapiens) (UniProt P37231). Kind of assay: qHTS assay to identify small molecule agonists of the peroxisome proliferator-activated receptor gamma (PPARg) signaling pathway (AID 743094; active means well fitted activation curve with a large enough effect in the signal ratio in the repeat runs, not every such curve was filed as active; the % refers to the signal ratio). The procedure, abridged: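 Quantitative HTS agonist mode: stable HEK293H line with UAS-beta-lactamase reporter under PPARg control, 17 h compound exposure at 37C, fluorescence after 1 h FRET substrate loading at room temperature.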

Assay [33] has as its target Nuclear receptor subfamily 1 group I member 2 (Homo sapiens) (UniProt O75469). Put plainly: CYP3A4 induction through human pregnane X receptor (PXR) by small molecules, qHTS assay (AID 1346984). Further: potency means the concentration at half of the fitted maximal effect; nearly all actives have a fitted effect of over 40% in size. The essentials:
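Steps: seed DPX-2 cells, 5 hr at 37C; pin-transfer compounds; 24 hr at 37C; add Luciferin-IPA (3uM final), 3 hr at 37C; add One-Glo, 30 min RT; read luminescence.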

Assay [34] has the same target. Put plainly: Human pregnane X receptor (PXR) activation by small molecules, qHTS assay (AID 1346985). Further: nearly all actives have a fitted effect of over 40% in size. The essentials: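 DPX-2 cells (HepG2 co-transfected with a PXR response element and a CYP3A4-promoter luciferase construct) were seeded at 2,000 per well, rested 5 hr at 37C, then exposed to DMSO-dissolved compounds for 24 hr. Activation was read as luciferase luminescence.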

Androgen receptor (Homo sapiens), sequence (P10275 whole entry, looked up): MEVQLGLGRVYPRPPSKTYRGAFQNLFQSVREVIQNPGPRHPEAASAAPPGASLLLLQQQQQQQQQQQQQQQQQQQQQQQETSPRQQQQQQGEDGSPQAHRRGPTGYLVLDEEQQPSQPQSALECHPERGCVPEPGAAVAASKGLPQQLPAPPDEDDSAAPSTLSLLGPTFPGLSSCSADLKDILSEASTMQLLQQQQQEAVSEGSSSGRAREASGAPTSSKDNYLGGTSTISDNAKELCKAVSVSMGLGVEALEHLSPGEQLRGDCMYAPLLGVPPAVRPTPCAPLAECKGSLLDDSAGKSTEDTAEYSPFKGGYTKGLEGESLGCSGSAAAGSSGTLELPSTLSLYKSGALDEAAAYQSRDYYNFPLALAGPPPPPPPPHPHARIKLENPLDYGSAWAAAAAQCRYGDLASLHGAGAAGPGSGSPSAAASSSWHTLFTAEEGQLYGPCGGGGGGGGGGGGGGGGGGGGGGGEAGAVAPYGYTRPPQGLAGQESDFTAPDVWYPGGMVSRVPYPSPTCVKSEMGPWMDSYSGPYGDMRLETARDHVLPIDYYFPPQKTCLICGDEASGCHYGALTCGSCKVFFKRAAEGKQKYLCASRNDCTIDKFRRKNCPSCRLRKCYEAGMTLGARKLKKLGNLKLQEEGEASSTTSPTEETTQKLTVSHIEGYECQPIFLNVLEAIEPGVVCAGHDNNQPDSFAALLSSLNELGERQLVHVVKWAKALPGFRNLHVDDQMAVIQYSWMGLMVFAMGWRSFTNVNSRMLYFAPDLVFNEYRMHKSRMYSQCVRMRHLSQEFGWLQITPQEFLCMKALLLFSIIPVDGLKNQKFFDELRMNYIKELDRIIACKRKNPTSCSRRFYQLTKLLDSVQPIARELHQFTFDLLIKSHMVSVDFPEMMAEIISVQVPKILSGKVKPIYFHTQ
Glucocorticoid receptor (Homo sapiens), sequence (P04150 whole entry, looked up): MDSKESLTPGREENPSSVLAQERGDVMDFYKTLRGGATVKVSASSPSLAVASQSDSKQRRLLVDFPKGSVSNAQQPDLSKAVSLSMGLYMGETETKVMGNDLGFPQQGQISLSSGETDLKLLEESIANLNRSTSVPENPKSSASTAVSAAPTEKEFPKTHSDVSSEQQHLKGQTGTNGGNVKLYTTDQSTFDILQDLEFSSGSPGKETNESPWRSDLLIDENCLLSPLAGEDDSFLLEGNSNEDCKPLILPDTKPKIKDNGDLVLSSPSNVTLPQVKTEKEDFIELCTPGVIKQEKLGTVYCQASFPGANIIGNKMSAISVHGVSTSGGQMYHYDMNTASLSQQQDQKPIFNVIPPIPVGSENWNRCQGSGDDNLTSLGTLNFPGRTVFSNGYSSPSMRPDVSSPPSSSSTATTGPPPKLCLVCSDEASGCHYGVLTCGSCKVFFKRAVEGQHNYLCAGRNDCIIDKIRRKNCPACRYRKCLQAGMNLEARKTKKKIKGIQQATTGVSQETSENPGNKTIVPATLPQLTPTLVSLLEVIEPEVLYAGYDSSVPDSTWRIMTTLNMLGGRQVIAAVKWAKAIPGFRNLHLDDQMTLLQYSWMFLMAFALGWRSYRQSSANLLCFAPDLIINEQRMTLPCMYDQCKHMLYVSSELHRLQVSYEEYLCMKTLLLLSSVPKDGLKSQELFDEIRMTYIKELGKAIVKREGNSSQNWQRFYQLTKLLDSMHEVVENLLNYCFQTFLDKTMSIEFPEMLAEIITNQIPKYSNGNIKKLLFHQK
Aryl hydrocarbon receptor (Homo sapiens), sequence (P35869 whole entry, looked up): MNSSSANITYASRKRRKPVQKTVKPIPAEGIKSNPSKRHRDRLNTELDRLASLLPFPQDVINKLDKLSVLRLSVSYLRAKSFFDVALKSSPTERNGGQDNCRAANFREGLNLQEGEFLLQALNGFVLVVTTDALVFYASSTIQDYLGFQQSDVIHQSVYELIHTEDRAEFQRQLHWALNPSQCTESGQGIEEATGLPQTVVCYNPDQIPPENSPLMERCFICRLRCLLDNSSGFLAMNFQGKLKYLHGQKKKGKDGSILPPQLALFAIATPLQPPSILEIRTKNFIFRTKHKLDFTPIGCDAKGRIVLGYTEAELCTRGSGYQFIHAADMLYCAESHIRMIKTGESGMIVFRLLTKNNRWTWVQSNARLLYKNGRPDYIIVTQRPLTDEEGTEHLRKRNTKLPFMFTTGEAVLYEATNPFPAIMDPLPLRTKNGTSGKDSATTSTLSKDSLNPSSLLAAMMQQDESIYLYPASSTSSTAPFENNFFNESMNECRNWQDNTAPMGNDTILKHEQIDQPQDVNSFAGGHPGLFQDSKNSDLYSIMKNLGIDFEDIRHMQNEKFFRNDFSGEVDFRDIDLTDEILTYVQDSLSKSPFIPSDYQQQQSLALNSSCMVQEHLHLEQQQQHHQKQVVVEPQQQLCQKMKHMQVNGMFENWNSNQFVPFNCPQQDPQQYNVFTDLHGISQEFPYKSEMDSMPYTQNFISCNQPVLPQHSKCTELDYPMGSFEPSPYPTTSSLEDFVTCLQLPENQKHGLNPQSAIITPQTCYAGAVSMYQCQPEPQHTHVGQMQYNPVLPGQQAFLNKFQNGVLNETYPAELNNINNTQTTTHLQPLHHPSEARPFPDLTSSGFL
Peroxisome proliferator-activated receptor gamma (Homo sapiens), sequence (P37231 whole entry, looked up): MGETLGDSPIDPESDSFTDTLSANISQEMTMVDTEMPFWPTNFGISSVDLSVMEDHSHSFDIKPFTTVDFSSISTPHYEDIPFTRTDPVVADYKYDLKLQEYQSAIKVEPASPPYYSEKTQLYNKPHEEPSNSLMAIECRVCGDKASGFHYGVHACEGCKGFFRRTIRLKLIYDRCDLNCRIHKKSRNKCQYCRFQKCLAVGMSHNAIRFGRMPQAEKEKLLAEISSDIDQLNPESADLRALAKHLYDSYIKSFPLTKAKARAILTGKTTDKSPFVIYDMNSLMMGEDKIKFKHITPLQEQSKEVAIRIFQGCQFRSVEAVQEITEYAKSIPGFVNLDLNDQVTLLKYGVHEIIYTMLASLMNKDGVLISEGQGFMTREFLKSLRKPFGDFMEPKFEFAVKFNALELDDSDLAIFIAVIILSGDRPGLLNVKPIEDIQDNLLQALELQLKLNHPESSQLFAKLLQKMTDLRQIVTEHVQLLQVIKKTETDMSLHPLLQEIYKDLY

Take `COc1cc(C(O)CN)ccc1O` (configuration not stated): the Potency result in [1], in assay [2], in assay [3], in assay [4] and in [5] was “inactive” throughout.

In the case of `O=C1CC[C@@]2(O)C3Cc4ccc(O)c5c4C2(CCN3CC2CC2)[C@H]1O5` (some centres not stated), the Potency result in [1] and in [4] was “inactive” throughout.

With `CN1C2CCC1CC(OC(=O)c1cc(Cl)cc(Cl)c1)C2` (configuration not stated), the Potency entry in [1] and in assay [4] was “inactive” in each case.

With `Cc1nccc2c1[nH]c1ccccc12`, the Potency entry in assay [1], in assay [2], in [4] and in [5] was “inactive” each time.

`CC[C@@H]1C(=O)OC[C@@H]1Cc1cncn1C`: the Potency result in assay [1] and in [4] was “inactive” throughout.

`CN[C@@H]1C[C@@H](c2ccc(Cl)c(Cl)c2)c2ccccc21`: the Potency result in assay [6], in assay [7], in assay [8], in assay [10], in assay [11] and in assay [12] was “inactive” in each case. The Potency entry in assay [13], in assay [16], in [17], in assay [18], in assay [19] and in [20] was “inactive” in each case. Besides, the Potency result in assay [23], in assay [24], in assay [27], in assay [28], in assay [29] and in [31] was “inactive” throughout. Also, the Potency entry in assay [32], in assay [1], in assay [2], in assay [3] and in [34] was “inactive” in each case. Moreover, the result in assay [9], in assay [14] and in assay [15] was inactive. The Potency is 11.9 µM (active) in assay [21]; 11.9 µM (active) in assay [22]; 11.9 µM (active) in [25]; 11.9 µM (active) in assay [26]; 29.8 µM (active) in assay [30]; 28.2 µM (active) in [33].
